# Screens: PubChem, National Center for Advancing Translational Sciences (NCATS)
# Shown are actives, neighbours in structure and some others; about 10% of the full set was active somewhere.
# PLK1 PBD block: qHTS for Inhibitors of PLK1-PDB (polo-like kinase 1 - polo-box domain): Primary Screen | Serine/threonine-protein kinase PLK1 (Homo sapiens), P53350 | Potency, µM, for the others: max response, negative = inhibition, actives largely listed as inhibitors | AID 720504, 2013 | Plk1 PBD binding of FITC phosphopeptide, fluorescence polarization | 360,000 compounds, 2.8% hits; further: potency means the concentration at half of the fitted maximal effect; series mostly up to about 57 µM; nearly all actives have a fitted effect of over 65% in size
# Target sequence (P53350 whole entry, looked up, the tested form may be a part): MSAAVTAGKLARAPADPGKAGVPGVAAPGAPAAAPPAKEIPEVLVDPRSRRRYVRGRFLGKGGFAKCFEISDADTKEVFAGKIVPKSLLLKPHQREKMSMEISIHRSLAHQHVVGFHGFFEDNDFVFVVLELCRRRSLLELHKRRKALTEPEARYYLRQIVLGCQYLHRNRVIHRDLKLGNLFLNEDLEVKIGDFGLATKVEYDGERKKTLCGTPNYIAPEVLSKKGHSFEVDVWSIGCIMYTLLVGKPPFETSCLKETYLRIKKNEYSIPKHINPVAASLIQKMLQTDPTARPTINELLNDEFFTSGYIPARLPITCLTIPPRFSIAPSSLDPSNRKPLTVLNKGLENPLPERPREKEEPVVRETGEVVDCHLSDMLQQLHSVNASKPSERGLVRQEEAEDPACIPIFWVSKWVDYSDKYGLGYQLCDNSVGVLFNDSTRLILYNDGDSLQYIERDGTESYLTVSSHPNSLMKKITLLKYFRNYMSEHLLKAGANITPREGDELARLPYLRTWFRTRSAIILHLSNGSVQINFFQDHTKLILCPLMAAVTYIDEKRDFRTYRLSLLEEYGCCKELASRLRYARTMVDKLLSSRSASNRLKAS
# Mm-Cpn inhibitor: Inhibitors of TCP-1 ring complex (TRiC) of Methanococcus maripaludis (MmCpn): qHTS; Chaperonin Mm-Cpn (Methanococcus maripaludis); purified Mm-Cpn ATPase, ADP Transcreener TR-FRET; Potency, µM (doses to about 76.9 µM), without a hit: top-dose activity, negative = inhibition, actives largely listed as inhibitors; 330,000 compounds, 0.031% hits; AID 504842, 2011; further: potency means the concentration at half of the fitted maximal effect; nearly all actives have a fitted effect of over 80% in size
#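 Inhibition of chaperonin ATP hydrolysis is measured as reduced ADP production, detected by competitive TR-FRET in which signal falls with ADP. Final enzyme 25 nM and ATP 10 uM, reacted 30 min at 37°C.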
# Sfp inh: qHTS Assay for Inhibitors of Bacillus subtilis Sfp phosphopantetheinyl transferase (PPTase) | 4'-phosphopantetheinyl transferase ffp (Bacillus subtilis), Q9F4F7 | Biochemical Sfp PPTase activity, qHTS | Potency, µM, without a hit: largest response in the series, negative = inhibition, most hits filed as inhibitors | 310,000 compounds, 3.5% hits;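 further: the enzyme is Sfp with the accession as filed and its product quenches rhodamine fluorescence; potency means the concentration at half of the fitted maximal effect; 0% = enzyme reaction without inhibitor and -100% = no enzyme wells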
#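 Reaction rates are the 30-min fluorescence difference (ex 525, em 598 nm) in wells containing 15 nM Sfp, 5 uM rhodamine-CoA and 12.5 uM BHQ-2-YbbR at pH 7.6 with 10 mM MgCl2.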
# CCT chaperon mod: High-Throughput Screening for Modulators of Cytosolic Chaperonin Activity; activity change, % (no concentration beside the values), hits read low; 360,000 compounds, 0.3% hits; purified chaperonin ATPase assay, HTRF ADP detection, 30 min; in the data active means activity change below about -30%
#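 We incubate TRiC, 40 or 20 nM final, with library compounds at 76 uM and 10 uM ATP for 30 min at 37 °C. ADP formed is detected with Transcreener HTRF reagents after 30 min at room temperature.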
# G9a block: qHTS Assay for Inhibitors of Histone Lysine Methyltransferase G9a; Histone-lysine N-methyltransferase EHMT2 (Homo sapiens), Q96KQ7; Potency, µM (top dose mostly 102 µM), for the others: top-dose activity, negative = inhibition, actives largely listed as inhibitors; G9a H3K9 monomethylation, AlphaScreen, 2 h; 350,000 compounds, 8.8% hits; further: potency means the concentration at half of the fitted maximal effect; nearly all actives have a fitted effect of over 75% in size
#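 Chemiluminescent proximity detection of H3K9 monomethylation, read after 10 min bead incubation in the dark. Reaction: 20 nM G9a, 500 nM biotin-H3K9 peptide, 20 uM SAM cofactor, 2 h, room temperature, following 15 min enzyme-compound preincubation.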
# VDR inh: Inhibitors of the vitamin D receptor (VDR): qHTS. VDR-SRC2-3 peptide fluorescence polarization, 2 h. Potency, µM, inactives show max response, negative = inhibition, most hits filed as inhibitors. 400,000 compounds, 0.93% hits. AID 504847, 2011; further: potency means the concentration at half of the fitted maximal effect
#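 Inhibition of the VDR/SRC2-3 peptide interaction is quantified by fluorescence polarization. Compounds (23 nl, pintool) incubate with the reagents for 2 hours at ambient room temperature.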
# An asterisk follows results filed as active; ? = inconclusive; / = no result shown; [ ] = remark or other dose. Unless noted, the call rests on the fitted dose curve; in most records, active means well fitted curve in the direction sought with a large enough effect; inconclusive means small, poorly fitted or top-dose-only effect, or another doubt; inactive means no such curve, though single readings can be large; an effect the other way counts as inactive or inconclusive. Unless noted, on the % scale 0 is the no-effect control and ±100 the full control effect.
SMILES,PLK1 PBD block,Mm-Cpn inhibitor,Sfp inh,CCT chaperon mod,G9a block,VDR inh
COc1nccnc1NS(=O)(=O)c1ccc(NC(=S)NC(=O)c2ccc(F)c(F)c2)cc1,-7%,0%,-25%,-5,50µM*,?
N#CCNC1CC(=O)N(c2ccccc2)C1=O (configuration not stated),-14%,-1%,15%,-9,15%,-6%
O=C(c1ccc2ncsc2c1)N1CCN(c2ccccc2Cl)CC1,?,-5%,15%,-1,-3%,24%
O=S(=O)(/N=C/c1c(O)ccc2ccccc12)c1cccs1,/,2%,-26%,/,1.4µM*,/
O=C(NCCc1cscn1)C1CCC(=O)N(Cc2ccc(Cl)cc2)C1 (configuration not stated),-9%,0%,-10%,-3,71µM*,15%
CCc1ccccc1NC(=O)Nc1cc(C(=O)NCc2cccc(F)c2)ccc1N1CCCC1,/,/,/,/,10%[12.7 µM],6%
O=P(O)(O)OC(CO)CO,/,/,-6%,/,/,1%
CC(=O)Nc1ccc(SC[C@H](Cc2ccccc2)N2CC[C@@H](C(C)(C)C)CCC2=O)cc1,9.5µM*,1%,/,0,6%[0.501 µM],?
Cc1ccc(C(=O)Nc2sc3c(c2C(=O)O)CCCCC3)o1,-10%,-2%,-1%,-1,3%[59 µM],-17%
CC1CCN(CCNC(=O)c2ccc3c(=O)n(Cc4ccc(Cl)cc4)c(=S)[nH]c3c2)CC1,-4%,-1%,-18%,-1,11%,-2%
COc1ccc(S(=O)(=O)N2CCOCC2)cc1NC(=O)CCNC(=O)c1ccc(Cl)cc1,1%,3%,/,1,-32%,-19%
Cc1ccc(-c2csc(N3CCN(c4ccc5nc(-c6ccncc6)n(CCN6CCCCC6)c5c4)CC3)n2)cc1,?,-2%,56µM*,-2,35µM*,-18%
Cc1ccc(S(=O)(=O)NC(C(=O)N2CCOCCOCCOCCOCC2)C(C)C)cc1 (configuration not stated),0%,1%,10%,1,?,6%
COc1ccc(Oc2c(O)c3ccccc3n(C)c2=O)cc1,4%,-2%,?,0,45µM*,-5%
COCC1=C2c3ccccc3[C@H](C[N+](=O)[O-])C(C(=O)OC)(C(=O)OC)CC2C2C(=O)N(c3ccccc3)C(=O)C2C1 (some centres not stated),/,/,-9%,/,/,6%
Cc1c2cnn(CC(=O)N3CCN(c4ccccc4)CC3)c(=O)c2c(C)n1Cc1ccccc1Cl,/,/,/,/,5%[59 µM],1%
COc1ccc2nc3cccc(OC)c3nc2c1,?,-4%,-85%,-3,22µM*,-18%
Cc1ccc(NC(=O)C2CCN(c3nc4ccccc4nc3C(F)(F)F)CC2)cc1F,/,/,/,/,-1%[59 µM],12%
Cc1cc(SCC(=O)N/N=C/c2ccc(O)c(O)c2)nc2ccccc12,-11%,2%,-17%,-1,/,-15%
COc1cccc(-c2cnc3c(NC(C)=O)cc(-c4ccc(C(=O)NC5CC5)cc4)cn23)c1,1%,/,/,-35*,/,/
CCOc1ccc(NC(=O)CN2CCN(C3CCCCC3)C(=O)C2=O)cc1,/,/,/,/,-5%[59 µM],13%
Cc1nnc2c3ccccc3nc(N3CCN(c4ccccc4)CC3)n12,/,/,/,/,-1%[59 µM],4%
CCOc1ccccc1NS(=O)(=O)c1c(C)nc2sccn2c1=O,/,/,/,/,7%[59 µM],3%
Cc1ccc(/C=N/c2sc3c(c2C#N)CCC3)s1,-11%,1%,-7%,4,?,-3%
